ChEMBL document CHEMBL3988442, “University of Dundee, Small-Polar-MMV Screening Library” (2021)

Columns and labels:
Assay type in all cases: functional
Set-up in all cases: scale not given: direction of the effect not stated beside the values
Details in all cases: 30 µM
[1] = target: T1, Aspartate--tRNA(Asp/Asn) ligase (Mycobacterium tuberculosis (strain ATCC 25618 / H37Rv)) (UniProt P9WFW3); assay: Assay for Asp RNA synthetase-1 from Mycobacterium tuberculosis; further: in the data most compounds retested in dose-response had high values
T1 sequence (whole entry): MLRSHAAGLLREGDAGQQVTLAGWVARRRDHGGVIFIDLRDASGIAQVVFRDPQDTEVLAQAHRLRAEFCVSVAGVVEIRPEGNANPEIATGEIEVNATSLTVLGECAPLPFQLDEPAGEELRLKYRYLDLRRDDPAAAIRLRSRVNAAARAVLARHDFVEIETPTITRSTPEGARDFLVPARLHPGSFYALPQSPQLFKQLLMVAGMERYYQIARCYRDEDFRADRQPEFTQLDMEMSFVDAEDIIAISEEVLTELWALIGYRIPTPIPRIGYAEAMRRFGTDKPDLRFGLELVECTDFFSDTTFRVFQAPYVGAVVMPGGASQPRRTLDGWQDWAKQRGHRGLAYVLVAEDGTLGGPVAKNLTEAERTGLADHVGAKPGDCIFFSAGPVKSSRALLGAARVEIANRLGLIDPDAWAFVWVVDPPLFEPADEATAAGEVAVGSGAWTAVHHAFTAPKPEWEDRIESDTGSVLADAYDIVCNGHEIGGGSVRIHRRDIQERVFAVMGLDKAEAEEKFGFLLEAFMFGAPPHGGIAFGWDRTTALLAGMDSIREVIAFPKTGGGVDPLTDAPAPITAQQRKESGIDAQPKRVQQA

[2] = target: Shiga toxin 2 (Escherichia coli O157:H7) (UniProt P09385+P09386); assay: E. coli 0.157:H7 Shiga Toxin SOP - stx2 screening assay
[3] = target: AMP-activated protein kinase, AMPK (Homo sapiens) (UniProt P54646+O43741+P54619+Q9UGJ0+Q9Y478+Q13131+Q9UGI9); assay: AMP-dependent Kinase enzyme assay. An in vitro enzyme assay that detects ADP turnover that is directly proportional to AMPK activity. This uses naive AMPK that is activated during the assay with MK-8722

Compound	Percent Effect [1] [%]	Percent Effect [2] [%]	Percent Effect [3] [%]
Cn1cc(N2CCC3(CCN(Cc4nccs4)C3)C2=O)cn1 (configuration not stated)	-0.749	-2.2	–
N#Cc1ccc(CN2CCN(C(=O)C3CCC3)[C@@H]3CS(=O)(=O)C[C@@H]32)cc1	-2.41	-34.5	–
CCn1cc(NC(=O)NCC(O)COc2cccc(F)c2)cn1 (configuration not stated)	1.57	20.1	–
Cn1cc(C2=CCN(CCC(=O)NCc3ccc(Cl)cc3)CC2)cn1	–	–	6.44
CN1CC(=O)N(c2cnn(C)c2)CC12CCN(Cc1nccn1C)C2 (configuration not stated)	-3.88	-23.4	–
CC(=O)Nc1cccc(-c2ccccc2CCN)c1	–	–	4.86
COc1c(CNCc2ccc(N(C)C)nc2)c(C(C)C)nn1C	0.0333	14	–
O=C(c1cc(C2CC2)on1)N1CCCC(n2cncn2)C1 (configuration not stated)	-0.789	-16.7	–
Cc1ccccc1S(=O)(=O)NC(=O)CSc1ccc2c(c1)OCCO2	-0.334	-0.0455	–
CC(=O)NCCNC(=O)CN1CCN(Cc2nccn2C)C(C)C1 (configuration not stated)	2.19	2.09	–
CCc1nc(CN2CCCC(N(C)Cc3cnc(C)s3)C2)no1 (configuration not stated)	-0.259	4.86	–
CCn1ccnc1CN1CCCC(CO)(Cc2cccc(Cl)c2)C1 (configuration not stated)	10	15.9	–
CC1CN(C)CCN1C(=O)Cc1cc(Cl)c2c(c1)OCCO2 (configuration not stated)	–	–	1.93
Cc1cc(C)n(CCCNC(=O)[C@@H](C)NC(=O)OC(C)(C)C)n1	2.46	12.1	–
c1cnc(-c2nc(CNCCn3cccn3)cs2)nc1	-1.5	5.58	–
CCCc1nc(C(=O)N[C@H]2COC[C@@H]2N2CCN(C)CC2)cs1	–	–	-1.36
O=S1(=O)C[C@@H]2[C@H](C1)N(Cc1ncc[nH]1)CCN2CC1CC1	0.123	4.23	–
CN(CCNC(=O)NCc1ccncc1)C1CCCC1	-2.09	8.07	–
CN(C)c1cncc(C2CCN(C(=O)CO)CC2)n1	2.1	7.95	–
COc1ccc(NC(=O)CCN2CC=C(c3cnn(C)c3)CC2)cc1Cl	–	–	12.5
COc1ccccc1CNC(=O)C1=NN(c2ccc(C)cc2)C(=O)CN1	17.6	11	–
